Compounds without any hit were thinned out: in the full panel of roughly 83,000, 20% have a hit.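 Negative percent growth values reflect cell death: -40 means 40% of the cells present at the start died, and -100 means all died.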 The source made the active and inactive calls. How the source made its calls: active means growth percent below 10; inactive means the rest.
tested on: K-562 leukemia; experiment: NCI-60 one-dose screen, 48 h (100 = growth as untreated, 0 = no growth, -100 = all killed); conditions: 10 µM

Row | SMILES | growth
1 | O=C1CC(c2cccc(-c3cccnc3)c2)=Nc2ccc(Br)cc2N1 | 54.2% (inactive)
2 | CCCOCC(O)CNCCN (centres undefined) | 99.3% (inactive)
3 | COc1ccc(C2C=C(c3ccc(Cl)c(Cl)c3)N=C3SC(C)=CN32)cc1 (centres undefined) | 83.2% (inactive)
4 | COC(=O)c1cnc2c(c1)Oc1ccccc1-c1ccnn1-2 | 90.7% (inactive)
5 | CCCCC(CC#N)(CCC)CCC | 101% (inactive)
6 | COc1cc(OC)cc(N2CCN(C(=O)Nc3nc4cc(F)ccc4nc3OC)CC2)c1 | 12.8% (inactive)
7 | CCOC(=O)Nc1ccc2c(c1)C(=O)N(CC)c1ccccc1O2 | 8.79% (active)
8 | C=C[C@]1(C)C=C2C(=O)[C@@]3(O)OC(=O)[C@@]4(CCCC(C)(C)[C@H]34)[C@@]2(O)CC1 | 1.73% (active)
9 | Cc1ccc2c3c(cccc13)-c1ccccc1C2=O | 108% (inactive)
10 | CCN(CC)CCn1c(=N)n(CC(O)c2ccc(Cl)c(Cl)c2)c2ccccc21 (centres undefined) | -0.392% (active)
11 | COc1cc(Nc2ccnc(N3CCN(c4ccnc5cc(Cl)ccc45)CC3)n2)cc(OC)c1 | 2.73% (active)
12 | O=C1CC[C@@H](C(=O)N[C@H]2CSSC[C@@H](C(=O)NCCc3ccccc3)NC(=O)[C@H](Cc3ccccc3)NC(=O)[C@@H]3CCCN3C(=O)[C@@H]3CCCN3C2=O)N1 | 90.6% (inactive)
13 | COc1cc(C(c2c[nH]c3ccccc23)N2CCCC2)ccc1OCc1ccccc1 (centres undefined) | 71.2% (inactive)
14 | Cc1ccc(/C=C2\CN(Cc3cn(CCNc4ccnc5cc(Cl)ccc45)nn3)C/C(=C\c3ccc(C)cc3)C2=O)cc1 | -14.7% (active)
15 | CCNC1(NC#N)CCCCC1 | 115% (inactive)
16 | CC(=O)Nc1ccc(Sc2ccc(NC(C)=O)cc2)cc1 | 96.2% (inactive)
17 | O=C(Nc1ccc(CN2CCOCC2)cc1)c1ccc(-c2cc(Cl)ccc2Cl)o1 | -23.7% (active)
18 | COc1cccc(C(=O)NNc2nc(N3CCN(C4CCCCC4)CC3)nc(N3CCN(C(c4ccccc4)c4ccccc4)CC3)n2)c1 | 11.5% (inactive)
19 | Oc1cc(O)c(Br)cc1Br | 97.5% (inactive)

Row | SMILES | growth
20 | CS(=O)(=O)Nc1ccc(Nc2c3ccccc3nc3cc(Cl)ccc23)cc1 | 20.6% (inactive)
21 | c1ccc(C2CCCCC2)c(OCCCCCN2CCNCC2)c1 | -13.1% (active)
22 | Cc1nnc2c3nnc(-c4ccc(Cl)cc4)n3c3ccccc3n12 | 90% (inactive)
23 | Cc1ccc(C)c2c1sc1nc3n[nH]c(N)c3c(=N)n12 | 98.3% (inactive)
24 | CCCc1ccnc(NS(=O)(=O)c2ccc(N)cc2)n1 | 54.7% (inactive)
25 | CCc1ccc(Nc2cc(C)nc3nc(C)nn23)cc1 | -24.3% (active)
26 | CN(C)c1ccc2c(c1)OC(N)=C(C#N)C2c1ccc2c(c1)CCO2 (centres undefined) | 17% (inactive)
27 | CC(C)C[C@H](NC(=O)CCn1ccc2ccccc2c1=O)B(O)O | 62.7% (inactive)
28 | COc1ccc(/C=C2\CCC3C(CCCC34OCCO4)C2=O)cc1 (centres undefined) | 39.7% (inactive)
29 | COc1cc(-c2nc3ccc(C)cc3[nH]2)ccc1OCc1nnc(-c2ccc(CC(C)C)cc2)o1 | 46% (inactive)
30 | COc1ccc(CSc2nc3cc(OC)c(OC)cc3c(=O)n2-c2ccc(OC)cc2OC)cc1 | 87.1% (inactive)
31 | C[N+]1=C(/C=C/c2ccc(I)cc2)C(C)(C)c2ccccc21 | 109% (inactive)
32 | c1ccc(OCCC[P+](c2ccccc2)(c2ccccc2)c2ccccc2)cc1 | 1.76% (active)
33 | CCN1CCN(c2nc(NNC(=O)c3cccc(OC)c3)nc(N3CCN(C(c4ccccc4)c4ccccc4)CC3)n2)CC1 | 16.5% (inactive)
34 | CNC(=O)c1cc(Oc2ccc(NC(=O)Nc3ccc(Cl)c(C(C)(C)C)c3)c(F)c2)ccn1 | 19% (inactive)
35 | CCc1cc2n(n1)-c1ncc(C(=O)OC)cc1Oc1ccccc1-2 | 102% (inactive)
36 | O=C(O)c1ccc(CNc2ccc(C(=O)CCl)cc2)cc1 | 92.1% (inactive)
37 | CCN(CCCNC(=O)Cc1cc(=O)oc2cc(N(C)C)ccc12)CCNc1ccnc2cc(Cl)ccc12 | 0.722% (active)

tested on: MALME-3M melanoma; experiment: as above; conditions: 10 µM

Row | SMILES | growth
38 | O=C1CC(c2cccc(-c3cccnc3)c2)=Nc2ccc(Br)cc2N1 | 40.9% (inactive)
39 | CCCOCC(O)CNCCN (centres undefined) | 106% (inactive)
40 | COc1ccc(C2C=C(c3ccc(Cl)c(Cl)c3)N=C3SC(C)=CN32)cc1 (centres undefined) | 90.2% (inactive)
41 | COC(=O)c1cnc2c(c1)Oc1ccccc1-c1ccnn1-2 | 101% (inactive)
42 | CCCCC(CC#N)(CCC)CCC | 82.7% (inactive)
43 | COc1cc(OC)cc(N2CCN(C(=O)Nc3nc4cc(F)ccc4nc3OC)CC2)c1 | 44.6% (inactive)
44 | CCOC(=O)Nc1ccc2c(c1)C(=O)N(CC)c1ccccc1O2 | 68% (inactive)
45 | C=C[C@]1(C)C=C2C(=O)[C@@]3(O)OC(=O)[C@@]4(CCCC(C)(C)[C@H]34)[C@@]2(O)CC1 | -69.6% (active)
46 | Cc1ccc2c3c(cccc13)-c1ccccc1C2=O | 110% (inactive)
47 | CCN(CC)CCn1c(=N)n(CC(O)c2ccc(Cl)c(Cl)c2)c2ccccc21 (centres undefined) | -35.6% (active)
48 | COc1cc(Nc2ccnc(N3CCN(c4ccnc5cc(Cl)ccc45)CC3)n2)cc(OC)c1 | -4.19% (active)
49 | O=C1CC[C@@H](C(=O)N[C@H]2CSSC[C@@H](C(=O)NCCc3ccccc3)NC(=O)[C@H](Cc3ccccc3)NC(=O)[C@@H]3CCCN3C(=O)[C@@H]3CCCN3C2=O)N1 | 110% (inactive)
50 | COc1cc(C(c2c[nH]c3ccccc23)N2CCCC2)ccc1OCc1ccccc1 (centres undefined) | 81.8% (inactive)
51 | Cc1ccc(/C=C2\CN(Cc3cn(CCNc4ccnc5cc(Cl)ccc45)nn3)C/C(=C\c3ccc(C)cc3)C2=O)cc1 | -14.9% (active)
52 | CCNC1(NC#N)CCCCC1 | 113% (inactive)
53 | CC(=O)Nc1ccc(Sc2ccc(NC(C)=O)cc2)cc1 | 102% (inactive)
54 | O=C(Nc1ccc(CN2CCOCC2)cc1)c1ccc(-c2cc(Cl)ccc2Cl)o1 | -53.4% (active)
55 | COc1cccc(C(=O)NNc2nc(N3CCN(C4CCCCC4)CC3)nc(N3CCN(C(c4ccccc4)c4ccccc4)CC3)n2)c1 | 9.41% (active)
56 | Oc1cc(O)c(Br)cc1Br | 120% (inactive)

Row | SMILES | growth
57 | CS(=O)(=O)Nc1ccc(Nc2c3ccccc3nc3cc(Cl)ccc23)cc1 | 28.3% (inactive)
58 | c1ccc(C2CCCCC2)c(OCCCCCN2CCNCC2)c1 | 43% (inactive)
59 | Cc1nnc2c3nnc(-c4ccc(Cl)cc4)n3c3ccccc3n12 | 88.6% (inactive)
60 | Cc1ccc(C)c2c1sc1nc3n[nH]c(N)c3c(=N)n12 | 128% (inactive)
61 | CCCc1ccnc(NS(=O)(=O)c2ccc(N)cc2)n1 | 67.1% (inactive)
62 | CCc1ccc(Nc2cc(C)nc3nc(C)nn23)cc1 | -90.2% (active)
63 | CN(C)c1ccc2c(c1)OC(N)=C(C#N)C2c1ccc2c(c1)CCO2 (centres undefined) | 87.5% (inactive)
64 | CC(C)C[C@H](NC(=O)CCn1ccc2ccccc2c1=O)B(O)O | 38.2% (inactive)
65 | COc1ccc(/C=C2\CCC3C(CCCC34OCCO4)C2=O)cc1 (centres undefined) | 70.5% (inactive)
66 | COc1cc(-c2nc3ccc(C)cc3[nH]2)ccc1OCc1nnc(-c2ccc(CC(C)C)cc2)o1 | 98% (inactive)
67 | COc1ccc(CSc2nc3cc(OC)c(OC)cc3c(=O)n2-c2ccc(OC)cc2OC)cc1 | 82.6% (inactive)
68 | C[N+]1=C(/C=C/c2ccc(I)cc2)C(C)(C)c2ccccc21 | 86% (inactive)
69 | c1ccc(OCCC[P+](c2ccccc2)(c2ccccc2)c2ccccc2)cc1 | 16.5% (inactive)
70 | CCN1CCN(c2nc(NNC(=O)c3cccc(OC)c3)nc(N3CCN(C(c4ccccc4)c4ccccc4)CC3)n2)CC1 | -79.5% (active)
71 | CNC(=O)c1cc(Oc2ccc(NC(=O)Nc3ccc(Cl)c(C(C)(C)C)c3)c(F)c2)ccn1 | 0.423% (active)
72 | CCc1cc2n(n1)-c1ncc(C(=O)OC)cc1Oc1ccccc1-2 | 120% (inactive)
73 | O=C(O)c1ccc(CNc2ccc(C(=O)CCl)cc2)cc1 | 111% (inactive)
74 | CCN(CCCNC(=O)Cc1cc(=O)oc2cc(N(C)C)ccc12)CCNc1ccnc2cc(Cl)ccc12 | 88.2% (inactive)

From PubChem BioAssay (NCI)
